Data reported in PubChem BioAssay AID2279 (Southern Research Specialized Biocontainment Screening …, 2010).
Potency and affinity values are given separately.

Test: HIV-1 Env-mediated cell fusion inhibitors, dose response, CCR5-tropic Env (AID 2279)
Details: CCR5-tropic HIV-1 Env, reporter read-out; series mostly up to 50 µM; inhibition: at the top concentration; call rule not given here

inhibition, inactive:
COC(=O)c1sc(-c2ccc(C(C)(C)C)cc2)cc1NC(=O)COCC(=O)O 12.7%, CCCOc1ccc(C2C(C(=O)c3cc4ccccc4o3)=C(O)C(=O)N2c2cc(C)on2)cc1 (centres undefined) 31.8%, CCOC(=O)c1sc(N2C(=O)C(O)=C(C(=O)c3ccco3)C2c2cccc([N+](=O)[O-])c2)nc1C (centres undefined) 17.9%, O=C(O)CCN1C(=O)/C(=C\c2cccc(Oc3ccccc3)c2)SC1=S -2.4%, CCOc1cc(/C=C2/C(=N)N3C(=NC2=O)SN=C3S(=O)(=O)CC)ccc1OC(=O)c1ccco1 -0.67%, Cc1ccc(-c2nn(-c3ccccc3)cc2/C=C2\SC(=S)N(CC(=O)O)C2=O)cc1 -2.87% [at 25 µM], O=C(O)COc1ccc(/C=C/C(=O)c2ccc(C3CCCCC3)cc2)cc1 -0.44% [at 25 µM], COc1cccc(OCCOc2ccc(/C=C3\C(=N)N4N=C(S(C)(=O)=O)SC4=NC3=O)cc2OC)c1 14.9%, C/C(=N\Nc1ccc(C(=O)O)cc1)c1ccc2c(c1)Nc1ccccc1S2 27.4%, CCc1nnc(NS(=O)(=O)c2ccc(NC(=S)NC(=O)/C=C/c3ccc(C(C)C)cc3)cc2)s1 37.6%, N#Cc1c(-c2ccccc2)nc(SCc2cccc(C(F)(F)F)c2)[nH]c1=O -4.86%, CCOc1cc(Br)cc(C(c2c(C(=O)O)[nH]c3ccccc23)c2c(C(=O)O)[nH]c3ccccc23)c1O -22.4%, O=C(O)/C=C/C(=O)Nc1ccc(C2(c3ccc(NC(=O)/C=C/C(=O)O)cc3)c3ccccc3-c3ccccc32)cc1 4.84%, CCc1ccc(/C=C2\SC(=S)N(CCCC(=O)Nc3ccccc3C(=O)O)C2=O)cc1 16.9%
